The source made the active and inactive calls. The calls were made as follows: active = hit-call score of the fitted dose curve at least 0.9, where 1 is the maximum; inactive = score below 0.9.
Experiment: BSK_hDFCGF_SRB: Viability Assessment in the BioMAP Diversity Plus: hDFCGF Assay (AID 2283061);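 also: cells exposed to compound for 24 h before the read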
Conditions: primary human foreskin fibroblasts
Experimental: BSK_hDFCGF is a cell-based, multiplexed-readout assay that uses foreskin fibroblast, a human skin primary cell, with measurements taken at 24 hours after chemical dosing in a 96-well plate.BSK_hDFCGF_SRB is an assay component measured in the BSK_hDFCGF assay. It measures 0.1% sulforhodamine related to cell death using Sulforhodamine staining technology.Data from the assay component BSK_hDFCGF_SRB was analyzed into 1 assay endpoint. This assay endpoint, BSK_hDFCGF_SRB, was analyzed with bidirectional fitting relative to DMSO as the negative control and baseline of activity. Using a type of viability reporter, gain or loss-of-signal activity can be used to understand changes in the signaling. Furthermore, this assay endpoint can be referred to as a primary readout, because this assay has produced multiple assay endpoints where this one serves a signaling function. To generalize the intended target to other relatable targets, this assay endpoint is annotated to the cell morphology intended target family, where the subfamily is cell conformation.
The levels of cell surface (or secreted, indicated by the prefix "s") biomarker endpoints were measured by ELISA. Overt cytotoxicity to cells in confluent adherent cultures (all systems other than the BT system) was assessed by measuring total protein levels using sulforhodamine B (SRB) staining in parallel cultures at the time of biomarker measurements, indicated as SRB endpoints. For proliferation assays for adherent cell types, individual cell types are cultured at sub-confluence and relative cell numbers quantified by SRB staining at time points optimized for each system (48 h: 3C and CASM3C systems; 72 h: BT and HDF3CGF systems; 96 h: SAg system). SRB was performed by staining cells with 0.1% SRB after fixation with 10% TCA and reading wells at 560 nm.Viability and proliferation of PBMC (T cells) was quantified by Alamar Blue reduction for the SAg and BT systems. For PBMC viability (referred to as PBMC Cytotoxicity within the assay endpoint names), cells were plated (75,000/well in a 96-well plate) and then chemical samples added for 1 h before addition of activators, SEB and TSST-1 (20 ng/mL final concentration each). Cells were incubated for 90 h. Then, Alamar Blue (20 uL/well) (Invitrogen, Cat DAL1100) was added for 6 h, and the plates were read with a fluorescence microplate reader at 546/580 nm (excitation/emission). For PBMC proliferation, cells were plated and activated as above but incubated for only 16 h prior to addition of Alamar Blue. Plates were read after 6 h.
With CCOP(=S)(OCC)SCSP(=S)(OCC)OCC the outcome was “inactive”. For C=C(C)C(=O)[O][Sn]([CH2]CCC)([CH2]CCC)[CH2]CCC, the AC50 was 0.242 µM (active). In the case of CCOP(=S)(OCC)Oc1nc(Cl)c(Cl)cc1Cl, the outcome is reported as “inactive”. For CC(=O)[O][Hg][c]1ccccc1, the AC50 was 0.464 µM (active). With CC1(C)Cc2cccc(O)c2O1 the outcome was “inactive”. In the case of CCNc1nc(NC(C)(C)C)nc(SC)n1, the outcome is reported as “inactive”. For ClCC(Cl)CCl, the outcome was “inactive”. In the case of ClC(Cl)=C(Cl)C(Cl)=C(Cl)Cl, the outcome is reported as “inactive”. For Cn1sc(Cl)cc1=O, the AC50 was 30.5 µM (active). With BrCCBr the outcome was “inactive”. For NC(=S)Nc1ccccc1, the outcome was “inactive”. With O=C(O)C(Cl)(Cl)Cl the outcome was “inactive”. With CC(C)(C)CC(C)(C)c1ccc(O)cc1 the AC50 was 9.59 µM (active). For COP(=S)(OC)Oc1ccc(Sc2ccc(OP(=S)(OC)OC)cc2)cc1, the outcome was “inactive”. For Oc1c(I)cc(I)cc1I, the AC50 was 20 µM (active). With Oc1ccc(-c2ccccc2)cc1 the outcome was “inactive”. For CCOP(=S)(OCC)SCCS(=O)(=O)CC, the outcome was “inactive”. With NC(=O)O the outcome was “inactive”. For COc1cc(OC)nc(NC(=O)NS(=O)(=O)c2ncccc2C(=O)N(C)C)n1, the outcome was “inactive”. With C=CC(=O)OCCCCCC(C)C the outcome was “inactive”. In the case of ClC1=C(Cl)[C@]2(Cl)[C@H]3[C@H]([C@H]4C=C[C@H]3C4)[C@@]1(Cl)C2(Cl)Cl, the outcome is reported as “inactive”. With COc1cc(-c2ccc(N)c(OC)c2)ccc1N the outcome was “inactive”. In the case of CCC(C)(C)c1ccc(O)c(C(C)(C)CC)c1, the AC50 is reported as 11.3 µM (active). In the case of O=C(Nc1ccc2[nH]ccc2c1)c1cc2cc(F)ccc2n1Cc1cccc(F)c1, the AC50 is reported as 3.36 µM (active). In the case of CCSC(C)CC1CC(=O)C(C(CC)=NOC/C=C/Cl)=C(O)C1 (stereo not given), the outcome is reported as “inactive”. In the case of O=[N+]([O-])c1ccc(O)c([N+](=O)[O-])c1, the outcome is reported as “inactive”. In the case of COP(=S)(OC)Oc1ccc(S(=O)(=O)N(C)C)cc1, the outcome is reported as “inactive”. With CC(C)c1ccc(CO)cc1 the outcome was “inactive”. For CC(=O)C(Cl)C(=O)N(C)C (stereo not given), the outcome was “inactive”. For CN(C)N=O, the outcome was “inactive”. With Nc1cccc2ccccc12 the AC50 was 32 µM (active). For CCCCC(CC)CO[N+](=O)[O-] (stereo not given), the outcome was “inactive”. With O=C(OC1CCCCC1)c1ccccc1C(=O)OC1CCCCC1 the AC50 was 9.82 µM (active). For CCOC(=O)/C=C(C)/C=C/C[C@@H](C)CCCC(C)C, the AC50 was 25.1 µM (active). With Nc1ccc(-c2ccc(N)c(Cl)c2)cc1Cl the outcome was “inactive”. With ClC1(Cl)C2(Cl)C3(Cl)C4(Cl)C(Cl)(Cl)C5(Cl)C3(Cl)C1(Cl)C5(Cl)C24Cl (stereo not given) the outcome was “inactive”. In the case of CC(=O)OC(c1ccccc1)C(Cl)(Cl)Cl (stereo not given), the outcome is reported as “inactive”. For Oc1cccc2cccnc12, the AC50 was 0.564 µM (active). For CC(C)(C)c1cc(O)ccc1O, the AC50 was 4.07 µM (active). For O=[N+]([O-])c1ccc2c3c(cccc13)CC2, the outcome was “inactive”.
